From the supplement of paper PMC6555819

Assays:
Experiment in all cases: PBM binding z-score (relative to random genomic background probes); higher = stronger binding; sequences stand for … in GC…GCGATTGACAGCGTAGAATGAAGG
[1] = system: RARg homodimer (NR concentration 270 nM)
Procedure, shortened: (§1)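 Scanned fluorescence from custom Agilent 4×180K protein-binding microarrays was regression-normalized. Binding z-scores use random background probes as reference. Ligand-free nuclear receptor dimers were incubated on the arrays for 1 h and detected with antibodies against each partner (one per run).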

[2] = system: RXRa DBDmut IVT, anti-RXR (DBD mutation: RXRa K156A/R161A, NR concentration 90 nM)
Procedure, shortened: as §1

[3] = system: THRa:RXRa (NR concentration 90 nM, RXRa partner concentration 90 nM)
Procedure, shortened: as §1

[4] = system: THRa homodimer (NR concentration 90 nM)
Procedure, shortened: as §1

[5] = system: VDR homodimer (NR concentration 270 nM)
Procedure, shortened: as §1

[6] = system: RXRa homodimer (NR concentration 180 nM)
Procedure, shortened: as §1

[7] = system: RARg:RXRa (NR concentration 270 nM, RXRa partner concentration 90 nM)
Procedure, shortened: as §1

Sequence	PBM binding z-score [1]	PBM binding z-score [2]	PBM binding z-score [3]	PBM binding z-score [4]	PBM binding z-score [5]	PBM binding z-score [6]	PBM binding z-score [7]
TCTAGTAGGTCAAAGGTCACACACTCGAAATGCG	7.76	2.77	4.73	2.3	3.32		
CCAACTAGGTCAAAGGACAGTGAAAGGCGACGTA	4.53	1.91	2.4	0.765	0.866	3.05	
TAGCCGAGGTCATTCAGGGGCCAGTATAGAAAGC	6	4.38	4.56	2.38	5.34	6.55	
CAAACGAGGTCACGAAAGGTCAAAGTCGAATGAC	9.89	4.62	5.28	4.41	6.31		
AATACGGGGTCACTAGGCCAGAGTAGGTACGAAT	6.82	4.12	4.25	2.25	4.82		7.06
CAAAATAGGTCACGAAAGGTCAAAGTCGAATGAC	8.76	2.5	5.07	1.51	3.8	8.89	
CGTCAAAGGTCAAGGTCAGTGAAAGAGACTCGAA	9.35	3.45	4.33	2.28	3.23		
ATCGAAAGGTCATGAGGTGAGTATACAGAAAGGC	8.01	3.11	4.37	1.95	2.68		
CCTTAGGGGTCACTCCAGGTTATAGCATCGGAGT	7.07	4.21		0.963	4.35		
ACTCGGAGGTCAAAGGTCAGAGCTACGCCAGTGA	8.15	3.82		1.5	3.99		
CAAACGAGGTCACCGGAAGGTCAAAGTCCGCATG	8.7	4.24		4.61	6		
CTCGAAAGGTCATGCTCAGGTGAGTATACCAAAC	8.47	3.44	4.72	1.61	2.44		
CGTCAAAGGTCAGAGAGGTCAGTGAATGCCGAGT	9.03	3.48	4.37	1.6	5.19		
CGTCCAAGGTCAAAGGTCAATGAAGAGATGACGG	8.5	3.93		2.5	3.6		
CCTACTGGGTCAAAGGTCATTGATTCCAATGCTC	5.88	2.87	4.52	1.69	3.95		
TGTCAAAGTTCAAAGGTCACGTAAGTATCCACAC	9.03	4.57		1.88	5.69		
CGTCCGAGGTCAAGGTCAGTGAAAGAGACTCGAA	7.79	4.19	4.37	3.97	4.69		
CAAACAAGGTCAAAGGTCAAAGTCGAGCCAACCA	8.75	4.5		2.79	5.62		

Sequence	PBM binding z-score [1]	PBM binding z-score [2]	PBM binding z-score [3]	PBM binding z-score [4]	PBM binding z-score [5]	PBM binding z-score [6]	PBM binding z-score [7]
CGTCCAAGGTCAAAGGTCATTGAAGAGATGACGG	8.52	4.24		3.04	5.06		
TGTCAAAGGTCAAAGGTAACGTAAGTATCCACAC	8.8	3.15	4.47	0.695	2.81		
CAAACAAGGTCACCGGAAGGTCAAAGTCCGCATG	8.72	4.24		4.44	5.94		
CAAAATAGGTCAAAGGTCAAAGTCGAGCCAACCA	7.97	2.84	4.79	1.18	2.93		
ATCGAAAGGTCAAGGTGAGTATAGAGAAAGGGAA	8.56	2.66	4.3	1.8	1.84		
TCTAGTGGGTCAAAGGTCACACACTCGAAATGCG	7.49	2.07	4.61	1.7	2.84		
TTACCAAGGTCAAAGGTCGTTGATGCACGCCTTG	6.63	3.96	4.73	2.76	4.36		
ATCGAAAGGTCAACGAGGTGAGTATACACCGTTT	8.92	3.23	4.42	1.96	3.29		
CAAACGAGGTCAAAGGTCAAAGTCGAGCCAACCA	8.66	4.97		3.26	6.2		
CGTCAAAGGTCATAGGAGGTCAGTGAAGACAGAT	8.6	3.88		1.85	3.84		
CAAACGAGGTCAAGAGGTCAAAGTCCGCTTCCCG	8.65	4.19		4.11	6.32		
GCTTACGGGTCAAAGGTCATAGCATGAATAGAAT	7.46	3.56		1.04	3.19		
CGTCAAAGGTCAAAGGTCAGTGAAGAGATGACGG	9.73	4.01	4.94	1.08	3.49		
CGTCAAAGGTCAATGCTAGGTCAGTGAAAGCATT	8.73	3.76	4.77	1.42	2.5		
CGTCAAAGGTCAGCAGGTCAGTGAAAGCGACGTG	8.73	2.54	3.92	0.878	1.62		
CCTGCTAGGTCAAAGGTCAGCTAAAGCAGCTCGC	7.57	2.83	4.6	1.41	1.75		
ACTTAGGGGTCAACGAGGTTATAGCACGCGTATA	7.64	4.82		1.8	6.45		
CAAACAAGGTCACAGAGGTCAAAGTCCGTGCGTA	9.05	4.67	5.03	4.36	9.97		
